This is an account of results in PubChem BioAssay (NCI).

This is part of a sample that, as a whole, favours compounds with a hit. Of some 83,000 tested, about 20% had one in any assay.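 Treatment: one concentration, 48 hours, 96-well format. Scoring: percent growth, with anything below 10 considered active.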 The source made the active and inactive calls.

The test relates to HL-60(TB) leukemia. Description: NCI-60 one-dose screen, 48 h (100 = growth as untreated, 0 = no growth, -100 = all killed). To be noted: 10 µM unless noted.
As to `CN1CCN(Cc2ccc(NC(=O)c3cncc(C#Cc4cnc(N)nc4)c3)cc2C(F)(F)F)CC1`, the growth is 19.4% (inactive).

Turning to `CCCC(=O)NC(c1cccnc1)c1cc(Cl)c2cccnc2c1O` (centres undefined), the growth is 34.1% (inactive).

With `C=C1CC[C@H]2[C@@](C)(CCC3OC(c4ccc(OCc5cn(C6CC(OC(C)=O)C(OC(C)=O)C(COC(C)=O)O6)nn5)cc4)OC[C@]32C)[C@@H]1/C=C/C1=CCOC1=O` (some centres undefined), the growth is 56.2% (inactive).

For `O=C(Nc1ccc(N=Cc2c(O)[nH]c3ccccc23)cc1)Nc1nccs1`, the growth is 42% (inactive).

Take `O=C1/C(=C/C=C/c2ccco2)SC(=S)N1C1CCCCC1`: the growth is 69.4% (inactive).

Consider `O=C(N/N=C/c1ccc([N+](=O)[O-])o1)c1[nH]c2ccc(Br)cc2c1-c1ccccc1`, for which the growth was -42.1% (active).

Regarding `Cc1ccc(-n2cc(/C=N/NC(=O)c3ccncc3)c(-c3ccc(S(C)(=O)=O)cc3)n2)cc1`, the growth was 76.4% (inactive).

With `CC[C@]12C=CCN3CC[C@]4(C(=C(C(=O)OC)C1)Nc1cc5c(cc14)[C@@H]1[C@H](O5)[C@@H](O)[C@@]4(CC)CC(C(=O)OC)=C5Nc6cc(OC)ccc6[C@@]56CCN1[C@@H]46)[C@@H]32`, the growth was 5.09% (active).

In the case of `O=C(c1ccc(O)cc1)[C@@H]1[C@@H]2CCCN2[C@@]2(C(=O)N(C(=O)c3ccc(F)cc3)c3ccccc32)[C@H]1c1ccc(F)cc1`, the growth was 78.6% (inactive).

On to `COc1cc2nc(-c3ccc(Cl)cc3)cc(OCCCNCC3CCCO3)c2cc1OC` (centres undefined), for which the growth was 32.1% (inactive).

As for `Cc1sc2c(c1C)c(=O)nc1c(-c3nc(-c4ccc(F)cc4)no3)n[nH]n12`, the growth was 103% (inactive).

`Cc1ccc(-c2cc(-c3ccc(N(C)C)cc3)n3c(n2)nc2ccccc23)cc1`: the growth was 67.1% (inactive).

As to `CCOC(=O)Nc1cccc(-n2cnc3cc(-c4ccc(O)cc4)ccc32)c1`, the growth was 2.92% (active).

In the case of `Cc1ccc(NC(=O)/C=C/c2ccc(OCCCOc3ccc4c(C)cc(=O)oc4c3)cc2)cc1`, the growth is 98.5% (inactive).

Consider `CCN(CC)c1ccc2c(c1)Oc1nc(N)c(C#N)c(N)c1C2Sc1ccc(F)cc1` (centres undefined), for which the growth is -18.4% (active).

Turning to `O=C1/C(=C/c2ccc([N+](=O)[O-])cc2)SC(=Nc2ccccc2)N1Nc1ccccc1`, the growth is 25.8% (inactive).

As to `CCCCCCN1C=C/C(=C\C(=O)n2ccc3ccccc32)c2ccccc21`, the growth was 24.7% (inactive).

As for `CC(=O)Nc1ccc(NC(=O)Nc2cccc(-c3nc(-c4ccc(NC(=O)c5cccs5)cc4Cl)no3)c2)cc1C(F)(F)F`, the growth is 5.88% (active).

Take `Cn1cc(-c2nc(N)nnc2-c2c[nH]c3ccccc23)c2cc(Br)ccc21`: the growth was -0.377% (active).

Consider `COc1ccc(Cn2cc(C#N)c(N)c2C(C)=O)cc1`, for which the growth was 103% (inactive).

Regarding `COc1ccc(NC(=O)CSc2nnc(-c3ccc4nc(-c5ccc(OC)c(OC)c5)[nH]c4c3)o2)cc1OC`, the growth is 111% (inactive).

For the compound `O=C(Nc1ccc(Br)cc1)Nc1nc2ccc([N+](=O)[O-])cc2s1`, the growth is -44.3% (active).

For `O=C(CN1CCN(c2cc(=O)[nH]c3ccc(F)cc23)CC1)N(c1ccccc1)c1ccccc1`, the growth is 106% (inactive).

On to `N#Cc1ccc(/C=N/NC(=O)c2[nH]c3ccc(Br)cc3c2-c2ccccc2)s1`, for which the growth is -40% (active).

Take `CCCCc1nc(/C=N/Nc2nc(Nc3ccccc3)nc(Nc3ccc(S(N)(=O)=O)cc3)n2)c(Cl)[nH]1`: the growth is 118% (inactive).

On to `C=C1C(=O)O[C@@H]2/C=C(/C)C3=CC(=O)[C@@](C)(C[C@H](OC(=O)/C(C)=C\C)[C@@H]12)O3`, for which the growth was -11.9% (active).

In the case of `CS(=O)(=O)Nc1cc(-c2ccc3ncc(C#N)c(NCc4ccccc4O)c3c2)cnc1Cl`, the growth is 12.4% (inactive).

Regarding `Nc1ccccc1NC(=O)c1ccc(NC(=O)C/C=C/c2cccnc2)cn1`, the growth was 8.93% (active).

As to `CCCCN1C(=O)/C(=c2\sc3n(c2=O)C2C(NN=3)N(CC)C(=O)N2CC)c2cc(C)ccc21` (centres undefined), the growth was 93.2% (inactive).

Regarding `Cc1nc(N)sc1-c1csc(Nc2ccc(C(F)(F)F)cc2)n1`, the growth was 27.9% (inactive).

For `O=C1c2c(c3c4cc(O)ccc4oc3c3[nH]c4ccccc4c23)C(=O)N1O`, the growth is 9.22% (active).

Take `Nc1cc(-c2c[nH]c3ccccc23)nc2cc(-c3c[nH]c4ccccc34)nn12`: the growth was 40.1% (inactive).

Consider `O=C(NNc1nc2cc(F)ccc2n2cncc12)c1cnccn1`, for which the growth was 10.8% (inactive).

On to `COC(=O)C1(C)CCC[C@]2(C)[C@H]3C[C@H]4C(C(C)C)=C[C@]3(CC[C@@H]12)[C@H]1[C@@H]4[C@@H](OC(=O)c2ccco2)CC[C@@H]1OC(=O)c1ccco1` (some centres undefined), for which the growth was 91.9% (inactive).
